Test results taken from paper PMC4336329 (PLoS ONE, 2015).
About 14,000 (4.5%) of roughly 310,000 compounds showed an effect of 50% or more. The effect is printed as a negative number. For the sample, strong results were picked, then their nearest neighbours and some compounds at random.

biological target: human ether-à-go-go-related gene (hERG) potassium channel (human, UniProt Q12809); assay: primary screen, population patch clamp on CHO cells stably expressing hERG; higher = less effect of the substance
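Also: peak tail current of the secondary pulse compared with the same well before compound.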

Sequence of human ether-à-go-go-related gene (hERG) potassium channel (Q12809 whole entry, looked up): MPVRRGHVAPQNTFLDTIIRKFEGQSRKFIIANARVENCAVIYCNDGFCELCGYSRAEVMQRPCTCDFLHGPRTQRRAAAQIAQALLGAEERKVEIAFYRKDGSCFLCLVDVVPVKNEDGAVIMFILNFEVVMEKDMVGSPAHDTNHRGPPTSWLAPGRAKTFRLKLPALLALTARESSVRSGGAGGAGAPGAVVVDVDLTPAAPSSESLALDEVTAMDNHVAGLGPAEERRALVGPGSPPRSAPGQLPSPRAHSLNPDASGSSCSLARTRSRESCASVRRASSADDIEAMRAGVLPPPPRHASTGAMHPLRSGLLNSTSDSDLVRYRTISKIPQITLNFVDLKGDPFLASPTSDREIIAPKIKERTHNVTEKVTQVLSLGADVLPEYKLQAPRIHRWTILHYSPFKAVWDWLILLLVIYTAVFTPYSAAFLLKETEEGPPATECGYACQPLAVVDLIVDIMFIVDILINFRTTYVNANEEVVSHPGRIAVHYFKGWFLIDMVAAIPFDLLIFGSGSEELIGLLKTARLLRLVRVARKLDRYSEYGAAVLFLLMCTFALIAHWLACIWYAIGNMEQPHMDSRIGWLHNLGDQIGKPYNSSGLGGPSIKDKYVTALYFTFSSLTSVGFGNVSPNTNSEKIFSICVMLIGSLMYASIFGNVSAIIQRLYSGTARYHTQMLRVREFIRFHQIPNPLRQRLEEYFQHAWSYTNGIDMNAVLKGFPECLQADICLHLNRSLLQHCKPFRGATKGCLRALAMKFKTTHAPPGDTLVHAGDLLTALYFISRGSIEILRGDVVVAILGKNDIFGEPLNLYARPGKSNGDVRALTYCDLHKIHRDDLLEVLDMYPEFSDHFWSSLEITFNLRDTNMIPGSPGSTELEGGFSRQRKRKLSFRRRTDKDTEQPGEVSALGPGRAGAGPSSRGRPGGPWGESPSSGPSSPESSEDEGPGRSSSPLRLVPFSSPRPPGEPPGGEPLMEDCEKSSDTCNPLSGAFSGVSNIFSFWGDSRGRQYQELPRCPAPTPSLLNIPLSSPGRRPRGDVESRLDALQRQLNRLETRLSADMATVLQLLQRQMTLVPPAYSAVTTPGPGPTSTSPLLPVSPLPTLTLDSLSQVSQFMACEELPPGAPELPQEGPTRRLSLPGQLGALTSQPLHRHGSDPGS

**Q.** With `CCn1cnc2cc(NCc3cccc(OC)c3O)ccc21` as the molecule, how does the “hERG current change (%, negative = inhibition) at 10uM” value read?
**A.** -5.91%

**Q.** For `COC(=O)c1sccc1NC(=O)Nc1ccccc1OC`, which “hERG current change (%, negative = inhibition) at 10uM” value is on record?
**A.** -41.4%

**Q.** Which “hERG current change (%, negative = inhibition) at 10uM” value does the source give for `COc1ccc([N+](=O)[O-])cc1N(CC(O)CN1CCCC1)S(=O)(=O)c1ccc(C)cc1` (stereo not shown) here?
**A.** -2.85%

**Q.** For `CC(=O)c1ccc(-n2cc(C#N)c(=O)[nH]c2=O)cc1`, which “hERG current change (%, negative = inhibition) at 10uM” value is on record?
**A.** 18.9%

**Q.** `CCc1cccc(NC(=O)c2cccc(S(=O)(=O)N3CCN(C)CC3)c2)c1` was tested. Which “hERG current change (%, negative = inhibition) at 10uM” value did it give?
**A.** -53.9%

**Q.** `CN(C1CCCC1)C1CCN(C(=O)CNC(=O)/C=C/c2cccc(C(F)(F)F)c2)CC1` was tested. Which “hERG current change (%, negative = inhibition) at 10uM” value did it give?
**A.** -62.6%

**Q.** With `CCOC(=O)c1cnc(Nc2nc3ccccc3o2)nc1CSc1nnc(C)s1` as the molecule, how does the “hERG current change (%, negative = inhibition) at 10uM” value read?
**A.** -5.06%

**Q.** With `Cc1ccc(CN2CCC(n3nccc3NC(=O)CCOc3ccccc3)CC2)cc1C` as the molecule, how does the “hERG current change (%, negative = inhibition) at 10uM” value read?
**A.** -48.2%

**Q.** `CN1CCN(c2ccc(NC(=O)c3ccc(-c4ccccc4F)o3)cc2)CC1` was tested. Which “hERG current change (%, negative = inhibition) at 10uM” value did it give?
**A.** -70%

**Q.** `Cc1cc(NC(=O)CCC(=O)N(CCC(C)C)C(C(=O)NC2CCCC2)c2ccccc2C)no1` (stereo not shown) was tested. Which “hERG current change (%, negative = inhibition) at 10uM” value did it give?
**A.** -21.5%

**Q.** Which “hERG current change (%, negative = inhibition) at 10uM” value does the source give for `CCN(CC(=O)NCc1cccs1)C(=O)COc1cccc(C(F)(F)F)c1` here?
**A.** -38.2%

**Q.** How did the “hERG current change (%, negative = inhibition) at 10uM” value turn out when `CC(C)(C)c1ccc(/C=N/NC(=O)C[n+]2ccccc2)cc1.[Cl-]` was run?
**A.** 26%

**Q.** For `CCOC(=O)C1(CCCc2ccccc2)CCN(S(=O)(=O)N(C)C)CC1`, which “hERG current change (%, negative = inhibition) at 10uM” value is on record?
**A.** -4.73%

**Q.** For `CCC(C)NC(=O)C1CCCN(C(=O)NC2CCCCC2)C1` (stereo not shown), which “hERG current change (%, negative = inhibition) at 10uM” value is on record?
**A.** 13.8%

**Q.** For `NS(=O)(=O)c1c(Sc2ccccc2C(=O)O)ccc2ccccc12`, which “hERG current change (%, negative = inhibition) at 10uM” value is on record?
**A.** 28.4%

**Q.** Which “hERG current change (%, negative = inhibition) at 10uM” value does the source give for `Cc1cc(OCCCCNC(C)C)cc(C(C)C)c1.O=C(O)C(=O)O` here?
**A.** -29.6%

**Q.** For `O=C(COC(=O)c1ccc(Cl)c(S(=O)(=O)N2CCOCC2)c1)NCc1ccco1`, which “hERG current change (%, negative = inhibition) at 10uM” value is on record?
**A.** -17%

**Q.** How did the “hERG current change (%, negative = inhibition) at 10uM” value turn out when `Cc1ccc(P(=O)(OCCN2CCOCC2)C(C)(C)C)o1` (stereo not shown) was run?
**A.** -4.4%

**Q.** Which “hERG current change (%, negative = inhibition) at 10uM” value does the source give for `CCOC(=O)C1CCN(CCC(=O)Nc2ccc(Br)cc2)CC1` here?
**A.** -63.5%

**Q.** How did the “hERG current change (%, negative = inhibition) at 10uM” value turn out when `O=C(CN1CCCCC1)Nc1ccccc1Cl` was run?
**A.** 21.1%

**Q.** With `O=C(/C=C/c1ccccc1[N+](=O)[O-])OCC(=O)N1CCCC1` as the molecule, how does the “hERG current change (%, negative = inhibition) at 10uM” value read?
**A.** 12%

**Q.** For `CC(Oc1ccc(F)cc1)C(=O)Nc1cc(S(=O)(=O)N2CCOCC2)ccc1N1CCCCC1` (stereo not shown), which “hERG current change (%, negative = inhibition) at 10uM” value is on record?
**A.** 6.32%

**Q.** For `CS(=O)(=O)NCc1nnc(SCC(=O)NC2CCCCC2)n1-c1ccc(F)cc1`, which “hERG current change (%, negative = inhibition) at 10uM” value is on record?
**A.** 11.6%

**Q.** `CCOC(=O)C1CCN(CCC(=O)Nc2ccc(C)cc2)CC1` was tested. Which “hERG current change (%, negative = inhibition) at 10uM” value did it give?
**A.** -32.4%

**Q.** Which “hERG current change (%, negative = inhibition) at 10uM” value does the source give for `CCCCNC(=O)c1ccc(CS(=O)(=O)c2ccc(OC)cc2)o1` here?
**A.** -7%

**Q.** With `Cl.Oc1ccc(CCNc2c3ccccc3nc3ccccc23)cc1O` as the molecule, how does the “hERG current change (%, negative = inhibition) at 10uM” value read?
**A.** -68.2%

**Q.** For `CCc1cc(=O)oc2cc(OCC(=O)N3C[C@H]4C[C@@H](C3)c3cccc(=O)n3C4)ccc12`, which “hERG current change (%, negative = inhibition) at 10uM” value is on record?
**A.** 8.87%

**Q.** With `COC(=O)c1ccc(CN2CCCC(CNC(=O)Cc3ccc(OC)cc3)C2)cc1` (stereo not shown) as the molecule, how does the “hERG current change (%, negative = inhibition) at 10uM” value read?
**A.** -14.7%

**Q.** With `C=CCN1C(=O)N/C(=C/c2ccc(C)o2)C1=O` as the molecule, how does the “hERG current change (%, negative = inhibition) at 10uM” value read?
**A.** 9.15%

**Q.** With `C[C@H](NC(=O)N1C[C@H]2C[C@@H](C1)c1cccc(=O)n1C2)C(=O)Nc1cccc(F)c1` as the molecule, how does the “hERG current change (%, negative = inhibition) at 10uM” value read?
**A.** 2.4%

**Q.** `COc1ccc(CN(CCC(c2ccco2)C(C)C)C(C)=O)cc1OC` (stereo not shown) was tested. Which “hERG current change (%, negative = inhibition) at 10uM” value did it give?
**A.** 0.825%

**Q.** How did the “hERG current change (%, negative = inhibition) at 10uM” value turn out when `O=C(Nc1cccc(C(=O)N2CCN(c3ccc(F)cc3)CC2)c1)c1ccccc1` was run?
**A.** -58.7%

**Q.** With `COc1ccc(S(=O)(=O)N/N=C(/C)c2ccncc2)cc1OC` as the molecule, how does the “hERG current change (%, negative = inhibition) at 10uM” value read?
**A.** -1.27%

**Q.** With `Cc1cccc(C)c1NC(=O)c1cc2c(=O)c3ccccc3oc2nc1C(F)(F)F` as the molecule, how does the “hERG current change (%, negative = inhibition) at 10uM” value read?
**A.** -3.38%

**Q.** With `CC1CCN(c2ccc3nnc(CCC(=O)NCCCOC(C)C)n3n2)CC1` as the molecule, how does the “hERG current change (%, negative = inhibition) at 10uM” value read?
**A.** 2.68%

**Q.** Which “hERG current change (%, negative = inhibition) at 10uM” value does the source give for `O=C(NCc1ccncc1)c1cc(S(=O)(=O)N2CCOCC2)c(Cl)cc1Cl` here?
**A.** -13.3%

**Q.** For `O=C(CCc1nnc(Cc2ccc(-c3ccccc3)cc2)o1)NCC1CC1`, which “hERG current change (%, negative = inhibition) at 10uM” value is on record?
**A.** -4.72%

**Q.** Which “hERG current change (%, negative = inhibition) at 10uM” value does the source give for `NC(=O)CSc1nnc(NC(=O)C2CC(=O)N(c3ccc(F)cc3)C2)s1` (stereo not shown) here?
**A.** 26.1%

**Q.** Which “hERG current change (%, negative = inhibition) at 10uM” value does the source give for `Br.Cc1ccccc1Cn1c(=N)n(CC(=O)c2ccc([N+](=O)[O-])cc2)c2ccccc21` here?
**A.** -32.6%

**Q.** With `COC(=O)c1ccc(C(=O)OC)c(NC(=O)/C=C/C(=O)O)c1` as the molecule, how does the “hERG current change (%, negative = inhibition) at 10uM” value read?
**A.** 5.06%

**Q.** How did the “hERG current change (%, negative = inhibition) at 10uM” value turn out when `O=[N+]([O-])c1ccc(Sc2cccc3cccnc23)c([N+](=O)[O-])c1` was run?
**A.** 16.6%

**Q.** `Cc1cc(C)cc(C(=O)NCCn2cc(SCC(=O)N3CCOCC3)c3ccccc32)c1` was tested. Which “hERG current change (%, negative = inhibition) at 10uM” value did it give?
**A.** -9.88%

**Q.** `CCOc1ccc(/C=N/NC(=O)c2cc(-c3cccn3C)n[nH]2)cc1` was tested. Which “hERG current change (%, negative = inhibition) at 10uM” value did it give?
**A.** 5.27%

**Q.** For `Cc1cccc(N2CCN(C(=O)C3CCN(c4nnc(-n5cccc5)s4)CC3)CC2C)c1` (stereo not shown), which “hERG current change (%, negative = inhibition) at 10uM” value is on record?
**A.** -55.8%

**Q.** For `COc1ccc(N2CCN(C(=O)C3CCN(C(=O)c4ccc([N+](=O)[O-])cc4)CC3)CC2)cc1`, which “hERG current change (%, negative = inhibition) at 10uM” value is on record?
**A.** -69%

**Q.** How did the “hERG current change (%, negative = inhibition) at 10uM” value turn out when `Cc1cc(NC(=O)c2ccc(F)cc2)ccc1NC(=O)c1ccco1` was run?
**A.** 2.98%

**Q.** How did the “hERG current change (%, negative = inhibition) at 10uM” value turn out when `Nc1c(C(=O)NCCc2ccccc2)c2nc3ccccc3nc2n1CCN1CCOCC1` was run?
**A.** -3.49%

**Q.** Which “hERG current change (%, negative = inhibition) at 10uM” value does the source give for `FC(F)(F)c1ccccc1N1CC1c1ccncc1` (stereo not shown) here?
**A.** 13.3%

**Q.** For `COc1ccccc1CN(C(=O)c1ccco1)C(C(=O)NC1CCCC1)c1ccncc1` (stereo not shown), which “hERG current change (%, negative = inhibition) at 10uM” value is on record?
**A.** -8.04%

**Q.** With `Cc1nc2nc(SCc3ccc([N+](=O)[O-])cc3)[nH]c2cc1Br` as the molecule, how does the “hERG current change (%, negative = inhibition) at 10uM” value read?
**A.** 1.02%

**Q.** For `Cc1ccc(OCCCCCCN2CCNCC2)c(Br)c1.O=C(O)C(=O)O`, which “hERG current change (%, negative = inhibition) at 10uM” value is on record?
**A.** -30.3%

**Q.** For `Cc1ccc(Nc2ccccc2)nn1`, which “hERG current change (%, negative = inhibition) at 10uM” value is on record?
**A.** 18.6%

**Q.** With `CCCN(CCC)S(=O)(=O)c1ccc(NC(=O)C2CCCO2)cc1` (stereo not shown) as the molecule, how does the “hERG current change (%, negative = inhibition) at 10uM” value read?
**A.** -64.4%

**Q.** `CCOc1ccc(Nc2nc(N)nc(CN(C)C3CCCCC3)n2)cc1` was tested. Which “hERG current change (%, negative = inhibition) at 10uM” value did it give?
**A.** -71.5%

**Q.** For `C/C(=N\NC(=O)c1cccnc1)c1ccc(OC2OCCOC2Oc2ccc(/C(C)=N/NC(=O)c3cccnc3)cc2)cc1` (stereo not shown), which “hERG current change (%, negative = inhibition) at 10uM” value is on record?
**A.** 8.81%

**Q.** `CC(CNC(=O)c1cc(COc2ccc3ncccc3c2)on1)c1ccccc1` (stereo not shown) was tested. Which “hERG current change (%, negative = inhibition) at 10uM” value did it give?
**A.** 9.51%

**Q.** For `CN(c1ccc(C(=O)NC2CCCC2)cc1)S(=O)(=O)c1ccc(Cl)cc1`, which “hERG current change (%, negative = inhibition) at 10uM” value is on record?
**A.** 16.2%

**Q.** For `CCOc1cc(Cl)c(S(=O)(=O)NCCCn2ccnc2)cc1Cl`, which “hERG current change (%, negative = inhibition) at 10uM” value is on record?
**A.** -48.9%
